# Measured values: publication PMC5540273 (PLoS ONE, 2017)
# Tested on: BRAF
# Conditions: concentration: 1 μM, replicates: in singlicate; n = 1
# 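Note: KINOMEscan kinase panel screen.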
row,SMILES,%Inh [%]
1,Cc1c2ccc(N(C)c3ccnc(Nc4cccc(S(N)(=O)=O)c4)n3)cc2nn1Cc1ccccc1.Cl.Cl [GW787226],95.8
2,Fc1ccc(-c2ncn(CCCN3CCOCC3)c2-c2cccnc2)cc1 [SB-211743],2
3,COc1ccc(Nc2ncc(C#N)c(Nc3ccccc3C(N)=O)n2)cc1N1CCN(C)CC1.Cl [GSK1558669],98.6
4,O=c1cc(N2CCOCC2)nc2n(Cc3cccc4ccccc34)ccn12 [GSK2333389],9
5,CCc1nc(-c2cccc(C)c2)c(-c2ccnc(NCc3ccccc3)c2)s1,38
6,O=C(NCCNc1ccnc(Nc2ccc(F)cc2)n1)c1cc2ccccc2s1 [GSK1379874],0
7,O=C(NCCNc1ccnc(Nc2ccc(F)cc2)n1)Nc1ccccc1F [GSK1379880],0
8,CN(C(=O)c1ccc(-c2cc(-c3c[nH]nc3-c3ccccn3)ccn2)cc1)C1CCOCC1 [GW810083],0
9,O=C(Nc1n[nH]c2cc(-c3cccc(F)c3)ccc12)C1CC1 [SB-735464],1
10,Cc1nnc(-c2ccc(C)c(-c3ccc(C(=O)Nc4ccc(NS(C)(=O)=O)cc4)cc3)c2)o1 [GW702865],0
11,COc1ccc(S(=O)(=O)NC2CCN(c3cc(C)nc(Nc4cccc(C#N)c4)n3)CC2)cc1.O=C(O)C(F)(F)F [GSK1653539],0
12,O=C(NOCC1CC1)c1ccc(F)c(F)c1Nc1ccc(I)cc1Cl,0
13,COc1cc2c(cc1OC[C@@H](O)CO)ncc1c3ccc(C#N)cc3[nH]c21,0
14,NS(=O)(=O)CCc1cccc(Nc2nccc(-c3c(-c4cccc(NC(=O)c5c(F)cccc5F)c4)nn4ccccc34)n2)c1 [GSK336735],89
15,COc1ccc(CNC(=O)NC2CCN(c3ccnc(Nc4ccc(OC)cc4)n3)C2)cc1 (stereo not drawn) [GSK1379727],0
16,c1ccc(-c2cc(-c3c[nH]nc3-c3ccccn3)ccn2)cc1 [GW576604],0
17,Cn1cc(-c2ccc3c(c2)CCN3C(=O)Cc2ccccc2Cl)c2c(N)ncnc21 [GSK2608885],90.5

row,SMILES,%Inh [%]
1,Cc1nnc(-c2ccc3ncc(-c4ccc(S(C)=O)cc4)n3c2)o1 (stereo not drawn),62
2,Cc1ccc(NC(=O)c2ccnc(N3CCN(C)CC3)c2)cc1-c1ccc(C(=O)NCC2CC2)cc1 [GW775604],0
3,CN(C1=C(c2ccccc2)C(=O)NC1=O)c1ccccc1 [SB-334860],0
4,Cc1ccc(C(=O)NCC(N)=O)cc1-n1c(C)cc(OCc2ccc(F)cc2F)c(Br)c1=O,0
5,NCC(NC(=O)c1cc(-c2cn[nH]c2)c(-c2ccnc3[nH]ccc23)s1)c1ccccc1.O=C(O)C(F)(F)F.O=C(O)C(F)(F)F (stereo not drawn) [GSK1325775],0
6,CNc1ncnc2[nH]ncc12 [SKF-18355],11
7,CCCCCc1nc2c(N)ncnc2n1CCCCC [SKF-97255],0
8,C[C@@H](Oc1cc(-n2cnc3ccc(NC(=O)NC(C)(C)C)cc32)sc1C(N)=O)c1ccccc1Cl [GSK346294],0
9,Cl.Oc1cccc(Nc2ccnc3cc(-c4ccncc4)ccc23)c1 [GW494601],76
10,O=C1NC(=O)C(N2CCc3ccccc32)=C1c1cccc(Cl)c1 [SB-408010],3
11,Cc1cn2c(=O)cc(N3CCOCC3)nc2n1Cc1cccc(Cl)c1Cl [GSK2334006],15
12,N#Cc1c(N2CCOCC2)sc(-c2ccn[nH]2)c1-c1ccc(Cl)cc1,0
13,CC(=O)Nc1ccc(COc2ccc(Nc3ccnc4cc(-c5ccccn5)ccc34)cc2)cc1.Cl [GW440148],0
14,O=c1cc(N2CCOCC2)nc2n(Cc3cccc(C(F)(F)F)c3)ccn12 [GSK2297543],0
15,Fc1ccc(-c2nn3c(OCC(F)(F)F)cccc3c2-c2ccncc2)cc1 [GW514784],44
16,Cc1cccc(-c2nc(Nc3ccc4ncsc4c3)c3ccccc3n2)n1 [GW867588],7

# Tested on: T1, BRK
# T1 construct: gene PTK6
# Conditions: concentration: 1 μM, replicates: in singlicate; n = 1
row,SMILES,%Inh [%]
1,Cc1c2ccc(N(C)c3ccnc(Nc4cccc(S(N)(=O)=O)c4)n3)cc2nn1Cc1ccccc1.Cl.Cl [GW787226],89
2,Fc1ccc(-c2ncn(CCCN3CCOCC3)c2-c2cccnc2)cc1 [SB-211743],0
3,COc1ccc(Nc2ncc(C#N)c(Nc3ccccc3C(N)=O)n2)cc1N1CCN(C)CC1.Cl [GSK1558669],99.7
4,O=c1cc(N2CCOCC2)nc2n(Cc3cccc4ccccc34)ccn12 [GSK2333389],0
5,CCc1nc(-c2cccc(C)c2)c(-c2ccnc(NCc3ccccc3)c2)s1,0
6,O=C(NCCNc1ccnc(Nc2ccc(F)cc2)n1)c1cc2ccccc2s1 [GSK1379874],29
7,O=C(NCCNc1ccnc(Nc2ccc(F)cc2)n1)Nc1ccccc1F [GSK1379880],6
8,CN(C(=O)c1ccc(-c2cc(-c3c[nH]nc3-c3ccccn3)ccn2)cc1)C1CCOCC1 [GW810083],4
9,O=C(Nc1n[nH]c2cc(-c3cccc(F)c3)ccc12)C1CC1 [SB-735464],0
10,Cc1nnc(-c2ccc(C)c(-c3ccc(C(=O)Nc4ccc(NS(C)(=O)=O)cc4)cc3)c2)o1 [GW702865],3
11,COc1ccc(S(=O)(=O)NC2CCN(c3cc(C)nc(Nc4cccc(C#N)c4)n3)CC2)cc1.O=C(O)C(F)(F)F [GSK1653539],0
12,O=C(NOCC1CC1)c1ccc(F)c(F)c1Nc1ccc(I)cc1Cl,0
13,COc1cc2c(cc1OC[C@@H](O)CO)ncc1c3ccc(C#N)cc3[nH]c21,0
14,NS(=O)(=O)CCc1cccc(Nc2nccc(-c3c(-c4cccc(NC(=O)c5c(F)cccc5F)c4)nn4ccccc34)n2)c1 [GSK336735],96
15,COc1ccc(CNC(=O)NC2CCN(c3ccnc(Nc4ccc(OC)cc4)n3)C2)cc1 (stereo not drawn) [GSK1379727],9
16,c1ccc(-c2cc(-c3c[nH]nc3-c3ccccn3)ccn2)cc1 [GW576604],0
17,Cn1cc(-c2ccc3c(c2)CCN3C(=O)Cc2ccccc2Cl)c2c(N)ncnc21 [GSK2608885],95.3

row,SMILES,%Inh [%]
1,Cc1nnc(-c2ccc3ncc(-c4ccc(S(C)=O)cc4)n3c2)o1 (stereo not drawn),14
2,Cc1ccc(NC(=O)c2ccnc(N3CCN(C)CC3)c2)cc1-c1ccc(C(=O)NCC2CC2)cc1 [GW775604],0
3,CN(C1=C(c2ccccc2)C(=O)NC1=O)c1ccccc1 [SB-334860],2
4,Cc1ccc(C(=O)NCC(N)=O)cc1-n1c(C)cc(OCc2ccc(F)cc2F)c(Br)c1=O,23
5,NCC(NC(=O)c1cc(-c2cn[nH]c2)c(-c2ccnc3[nH]ccc23)s1)c1ccccc1.O=C(O)C(F)(F)F.O=C(O)C(F)(F)F (stereo not drawn) [GSK1325775],0
6,CNc1ncnc2[nH]ncc12 [SKF-18355],0
7,CCCCCc1nc2c(N)ncnc2n1CCCCC [SKF-97255],0
8,C[C@@H](Oc1cc(-n2cnc3ccc(NC(=O)NC(C)(C)C)cc32)sc1C(N)=O)c1ccccc1Cl [GSK346294],17
9,Cl.Oc1cccc(Nc2ccnc3cc(-c4ccncc4)ccc23)c1 [GW494601],90
10,O=C1NC(=O)C(N2CCc3ccccc32)=C1c1cccc(Cl)c1 [SB-408010],0
11,Cc1cn2c(=O)cc(N3CCOCC3)nc2n1Cc1cccc(Cl)c1Cl [GSK2334006],5
12,N#Cc1c(N2CCOCC2)sc(-c2ccn[nH]2)c1-c1ccc(Cl)cc1,8
13,CC(=O)Nc1ccc(COc2ccc(Nc3ccnc4cc(-c5ccccn5)ccc34)cc2)cc1.Cl [GW440148],57
14,O=c1cc(N2CCOCC2)nc2n(Cc3cccc(C(F)(F)F)c3)ccn12 [GSK2297543],2
15,Fc1ccc(-c2nn3c(OCC(F)(F)F)cccc3c2-c2ccncc2)cc1 [GW514784],1
16,Cc1cccc(-c2nc(Nc3ccc4ncsc4c3)c3ccccc3n2)n1 [GW867588],0
